High-throughput results from PubChem.
This is one part of a sample in which hits are shown more often than they occur.
FECH inh: inhibitors of human ferrochelatase; purified FECH, Ni-mesoporphyrin absorbance 550 nm; calls only at 10 µM (by protocol); 20,000 compounds, 3.3% hits; AID 1671448;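 active = enzyme reaction rate more than 3 SD below the solvent-only control wells on the same plate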;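 note: lower slope than DMSO wells means FECH inhibition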
Target sequence (P22830 whole entry, looked up): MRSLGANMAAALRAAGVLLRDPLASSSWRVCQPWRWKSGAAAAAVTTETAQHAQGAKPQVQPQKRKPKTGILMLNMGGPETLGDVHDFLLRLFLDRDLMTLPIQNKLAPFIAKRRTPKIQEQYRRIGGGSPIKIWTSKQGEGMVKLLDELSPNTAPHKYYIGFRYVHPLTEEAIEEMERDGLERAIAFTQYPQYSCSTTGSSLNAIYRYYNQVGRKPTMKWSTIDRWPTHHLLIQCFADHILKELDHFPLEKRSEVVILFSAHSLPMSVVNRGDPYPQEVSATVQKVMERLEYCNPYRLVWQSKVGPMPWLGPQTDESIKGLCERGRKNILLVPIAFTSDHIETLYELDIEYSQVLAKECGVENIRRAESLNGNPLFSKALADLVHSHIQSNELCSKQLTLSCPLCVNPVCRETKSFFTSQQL
* hit, by the source's call; i = inactive; + = active, no number.

SMILES	FECH inh
O=C(c1ccccc1Cc1ccc(Cl)cc1)N1CCOC(C(F)(F)F)C1 (stereo unspecified)	i
Cc1cc(N2CCCCC2)nc(N2CCN(S(=O)(=O)c3ccccc3)CC2)n1	i
CC(C)CC1(CO)CCCN(C(=O)c2cccc(C#CC(C)(C)O)c2)C1 (stereo unspecified)	+
CCCc1cc(=O)n2[nH]c(CNc3ccccc3CC)nc2n1	+
CCC(Nc1nc(C2CCCC2)nc2c1cnn2C)c1ccncc1 (stereo unspecified)	i
O=C(CCCn1cncn1)N1CCCC2(C=Cc3ccccc3O2)CC1 (stereo unspecified)	i
CCCc1cc(=O)n2[nH]c(CNc3ccc(CC)cc3)nc2n1	i
COc1cccc(-c2cc(=O)[nH]c(SCc3nc(-c4cccc(Cl)c4)oc3C)n2)c1	i
CCC(=O)Nc1ccccc1-c1nnc(SCC(=O)Nc2ccccc2Cl)[nH]c1=O	i
COC(=O)c1cc2n(n1)CCN(C(=O)CCN1CCCCO1)C2	i
COCc1cc(CNC(=O)c2ccc3c(c2)nnn3C)[nH]n1	i
CCN1C(SCC(=O)N2CCN(c3ccccc3)CC2)=NS(=O)(=O)c2ccccc21	+
COc1ccc(C(C)(C)C)cc1S(=O)(=O)N1CCN(c2nc(C)cc(Nc3ccc(C)cc3)n2)CC1	i
CCc1ncc2c(n1)CN(C(=O)c1ccc(N3CCCC3=O)cc1)C2	i
CCCC(=O)N(Cc1nc2nc(C)cc(C)n2n1)c1ccc(F)cc1	i
Cc1cc(C)n2nc(CN(c3cccc(Cl)c3)S(=O)(=O)c3ccccc3)nc2n1	i
Cc1ccc(C2=CC(c3ccc(Cl)cc3)n3nc(NC(=O)c4ccco4)nc3N2)cc1 (stereo unspecified)	+
Cc1cccc(C(=O)Nc2cccc(OCc3cc(=O)n4ccc(C)cc4n3)c2)c1	i
CCC(C)N(CC)C(=O)c1ccc2n[nH]nc2c1 (stereo unspecified)	i
Cc1cccc(-c2nc3nc(CN4CCCCC4C)cc(=O)n3[nH]2)c1 (stereo unspecified)	+
OCc1ccccc1-c1ccc(O)c(-c2ccno2)c1	i
Cc1ccc(Nc2cc(C)nc(N3CCN(S(=O)(=O)c4ccccc4Cl)CC3)n2)cc1	i
Cc1cccc(-c2nc3nc(CN4CCCC4)cc(=O)n3[nH]2)c1	i
CCn1c(C2CCN(C(=O)c3scc4c3OCCO4)CC2)n[nH]c1=O	i
O=c1cc(CN2CCc3ccccc3C2)nc2nc(NCc3ccc(Cl)cc3)[nH]n12	+
SMILES	FECH inh
COc1ccc(NC(=O)CSc2cc(N3CCCCC3)ncn2)cc1	i
Cc1ccccc1-c1nc2nc(CNc3cccc(Cl)c3)cc(=O)n2[nH]1	i
CCc1nc(C)sc1CNC(=O)c1sccc1NC(C)=O	i
CCOc1ccccc1NCc1cc(=O)n2[nH]c(NCc3ccccc3Cl)nc2n1	+
O=C(CCn1cnnc1)NC1CC(=O)N(Cc2ccccc2C(F)(F)F)C1 (stereo unspecified)	i
CCc1ccc(C2=C(C)C(=O)N(CC(=O)Nc3cc(C)ccc3OC)S2(=O)=O)cc1	i
CCc1c(C)nc2ncnn2c1Sc1ccc(NC(=O)c2cccc(OC)c2)cc1	i
CCc1cc(Sc2ccccc2NC(=O)Cc2ccccc2Cl)n2nc(C)nc2n1	i
Cc1ccc(NS(=O)(=O)c2ccc3c(c2)CCN3C(=O)CCC(=O)N2CCCCCC2)cc1	i
CC(C)c1cc(CNC(=O)CSCc2ccccc2Cl)no1	i
CC(C)CCNC(=O)c1nc[nH]c1C(=O)NCC1CC1	i
CC1(C)CC(NC(=O)c2nc[nH]c2C(=O)NCc2ccccn2)CC(C)(C)N1	i
Cc1cc(C)n(CCNC(=O)c2cccc3ccnn23)c(=O)n1	i
Cc1ccc(S(=O)(=O)Nc2cnc(N(CC(C)C)CC(C)C)c(C(=O)O)c2)c(C)c1	i
COc1cccc(C(=O)NC2CC(=O)N(c3cccc(F)c3)C2)c1OC (stereo unspecified)	i
CCC(=O)Nc1nc2n(n1)C(c1ccccc1)C=C(c1ccccc1)N2 (stereo unspecified)	+
O=S(=O)(NCc1nc2cccnc2n1C1CC1)c1ccc(Cl)cc1	i
Cc1ccc(C2=CC(c3ccccc3Cl)n3nc(NC(=O)c4ccccc4F)nc3N2)cc1 (stereo unspecified)	i
Cc1ccc(CN2CCCN(CC(=O)Nc3ccc(C)c(F)c3)S2(=O)=O)cc1	i
COc1ccccc1NC(=O)Nc1nc(CC(=O)NC2CCCCC2)cs1	i
CCN1C(SCC(=O)Nc2ccccc2C)=NS(=O)(=O)c2ccccc21	+
O=C(CN1CCCN(Cc2cccc(Cl)c2)S1(=O)=O)Nc1cccc(Cl)c1	i
